# This excerpt belongs to a sample that is enriched for hits.
# CBX7 AlphaScr: CBX7 inhibition, primary AlphaScreen; actives 1.1% (n = 66,000); AlphaScreen His6-CBX7 / biotin-H3K27me3 peptide binding; hits give low values; normalised signal (fraction of DMSO) (no concentration beside the values); in the data active = normalised signal below about 0.5
# Target sequence (O95931 whole entry, looked up): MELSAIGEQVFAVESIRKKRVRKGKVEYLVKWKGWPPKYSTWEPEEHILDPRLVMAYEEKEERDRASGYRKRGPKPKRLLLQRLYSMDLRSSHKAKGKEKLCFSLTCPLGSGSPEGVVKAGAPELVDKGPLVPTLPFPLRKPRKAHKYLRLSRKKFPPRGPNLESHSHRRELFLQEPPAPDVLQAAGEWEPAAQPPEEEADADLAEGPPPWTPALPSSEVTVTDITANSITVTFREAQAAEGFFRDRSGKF
# * hit, by the source's call.
SMILES,CBX7 AlphaScr
Cc1ccc2[nH]c3c(c2c1)CCCC3NCc1ccc(Cl)cc1 (stereo not given),0.495*
COc1cccc(CNC(=O)C(NS(=O)(=O)c2ccc3c(c2)CCC(=O)N3)c2ccccc2)c1 (stereo not given),1.04
CCc1ccc2c(c1)c(=O)c(S(=O)(=O)c1ccccc1)cn2CC(=O)Nc1ccc(C)cc1C,0.925
O=C(NCCOC12CC3CC(CC(C3)C1)C2)c1cc2c(s1)-c1ccccc1OC2,1.12
CCCCCOc1ccc(NC(=O)c2cccc(C(=O)OC)n2)cc1,0.997
CCOC(=O)c1[nH]c2ccc(O)cc2c1C(=O)c1ccccc1,0.929
CCC(C)NC(=O)c1oc2ccc(S(=O)(=O)N3CCCC(C)C3)cc2c1C (stereo not given),0.859
Cc1[nH]c2ccc(-c3nnc(SCCc4ccccc4)n3-c3ccccc3)cc2c1C,0.783
COc1ccc(CNc2ccc3c(c2)ncn3C(C)(C)C)cc1,0.553
CCCn1c(=O)c(C(=O)NC(C)c2ccccc2)c(O)c2ccccc21 (stereo not given),0.278*
CCOc1ccc(NC(=O)c2c(NCc3cccs3)sc3c2CCCCC3)cc1,0.442*
Cn1c(SCC(N)=O)nnc1-c1c[nH]c2ccccc12,1.14
CCOc1ccccc1Nc1nc2ccccc2nc1NS(=O)(=O)c1ccc(Br)cc1,0.835
COc1ccc(Cl)cc1Nc1nc(-c2c(C)nc3sccn23)cs1,0.968
CCOC(=O)c1cnc2ccc(OCC)cc2c1N1CCN(c2ccccc2OC)CC1,0.462*
COc1ccccc1N1CCN(Cc2cc(Br)c(O)c3ncccc23)CC1,0.0133*
CCC1CCCCN1S(=O)(=O)c1ccc(C(=O)Nc2nnc(-c3ccc(Cl)s3)o2)cc1 (stereo not given),0.383*
COc1cc(OC)cc(C(=O)Nc2cccc(-c3nc4ccccc4[nH]3)c2)c1,1.01
O=C(NCc1cccnc1)c1cc(-c2cccc(Cl)c2)on1,1.01
COC(=O)c1c[nH]n2c(NC3CCC(C)CC3)c(-c3ccc(Cl)cc3)nc12 (stereo not given),0.329*
COc1cc(CN2CCN(Cc3ccccc3Br)CC2)cc(OC)c1OC,1.05
CCCc1nc(Nc2nc3ccccc3o2)ncc1C(=O)OCC,1.06
Cc1ccc(C)c(N2CCN(C(=O)c3cnn4c(C)c(Cc5cccc(Cl)c5)c(C)nc34)CC2)c1,0.771
Cc1nc2ccccn2c1-c1csc(Nc2ccc(Br)cc2)n1,1.02
Cc1ccc(CN2C(=O)Cn3cccc3C2C(=O)NC2CCC(C)CC2)cc1 (stereo not given),1.1
SMILES,CBX7 AlphaScr
COc1ccc(OCCCn2c(C3CC(=O)N(c4ccc(C)c(C)c4)C3)nc3ccccc32)cc1 (stereo not given),0.92
CCCN(CCC)S(=O)(=O)c1ccc(C(=O)Nc2nnc(COC)o2)cc1,0.817
O=C(Nc1nnc(COc2ccccc2)s1)c1cccc(Br)c1,1.04
Cc1cccc2nc(-c3ccccn3)c(Nc3ccc4c(c3)OCO4)n12,0*
CCOC(=O)c1cnc2ccccc2c1Nc1ccc(C)cc1,0.994
Cc1cc(NC(=O)c2cc(-c3ccc(Cl)cc3)on2)no1,1.04
CN(C)S(=O)(=O)c1ccc(C(=O)Nc2nnc(-c3cccs3)o2)cc1,0.216*
c1ccc(CSc2nnc3c(n2)[nH]c2ccccc23)cc1,1.1
Cc1ccc(C(=O)Nc2ccc3c(c2)ncn3-c2ccccc2)cc1,0.986
Cc1ccccc1-c1nc(CS(=O)(=O)CC(=O)N2CCCCC2)c(C)o1,0.993
COc1ccc(Cc2noc(-c3cc(-c4ccc(F)cc4)nc4ccccc34)n2)cc1,1.34
Cc1ccc(S(=O)(=O)c2nc(-c3ccccc3C)oc2N2CCCCCC2)cc1,0.9
CCOc1ccc(CCNC(=O)c2c(-n3cccc3)sc(C)c2C)cc1OCC,1.05
CCc1ccc(NC(=O)N(Cc2ccc3c(c2)CCCN3CC)C2CCCC2)cc1,0.339*
Cc1ccccc1CN1CCN(CC(=O)NC2CCCCC2)C1=O,1.27
COc1ccc(C2CC(=O)Nc3cc4c(cc32)OCO4)cc1Cl (stereo not given),0.942
Cc1cccc(OCc2nc(C#N)c(NCCc3ccccc3)o2)c1,0.667
Cc1ccc(-c2noc(COc3ccc(Br)cc3Cl)n2)cc1,1.18
O=C1CC(c2cc(Br)cs2)c2cc3c(cc2N1)OCO3 (stereo not given),0.767
O=C(Nc1nc(-c2ccccn2)cs1)c1ccc(N2C(=O)CCC2=O)cc1,0.0715*
O=C(Nc1nnc(-c2cccs2)o1)c1ccc(S(=O)(=O)N2CCCCC2)cc1,0.827
O=C1CCc2cc(S(=O)(=O)N3CCC(C(=O)NCCCc4ccccc4)CC3)ccc2N1,1.01
COC(=O)c1c[nH]n2c(NC3CCCCCC3)c(-c3cccc(C)c3)nc12,0.438*
C=CCN(CC=C)S(=O)(=O)c1ccc(C(=O)Nc2sc3c(c2C(=O)OC)CCN(C)C3)cc1,1.07
Cc1cccnc1NC(=O)Nc1ccccc1Cl,1.06
Fc1ccc(-c2[nH]c(-c3cccs3)nc2-c2ccccc2)cc1,0.89
COC(=O)c1c[nH]n2c(NC3CCC(C)CC3)c(-c3ccc(OC(C)C)c(OC)c3)nc12 (stereo not given),0.121*
